CSC inhib: blocks cancer stem cells; cancer stem cell-like cells viability, luminescence; inhibition, % at 7.5 µM; 300,000 compounds, 1.1% hits; AID 2717; in the data active = inhibition above about 75%; inconclusive = no clear call, values can overlap the other calls; tested in HMLE shEcad cells
aSyn UTR inh: 5' untranslated region of α-synuclein, MLPCN primary screen; alpha-synuclein 5'UTR reporter, inhibitor activity; inhibition, % (tested at 7.5 µM); 300,000 compounds, 0.82% hits; in the data active = inhibition above about 60%; inconclusive = no clear call, values can overlap the other calls;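 also: H4 neuroglioblastoma cells stably carrying SNCA 5'UTR luciferase fusion; 0% = DMSO wells and 100% = positive control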
KLF5 inh: kruppel-like factor 5 inhibition; DLD-1 KLF5 promoter-luciferase reporter, luminescence; inhibition, % at 5 µM; 290,000 compounds, 0.23% hits; AID 1700;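 active = inhibition above a per-plate limit of that plate's mean compound inhibition plus 3 SD, cut at about 60% in these data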;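 also: 0% = DMSO wells and 100% = LY294002 at 200 µM; higher means less KLF5 promoter-driven luciferase light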
SKKanGAS inh: inhibitors of SKKanGAS S. pyogenes growth in kanamycin (SK-promoter or general growth effect). BacTiter-Glo, 6 h. inhibition, % at 7.5 µM. AID 1662. 300,000 compounds, 1.3% hits;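 active = mean replicate score, as percent of positive control median, at least 50; inconclusive = mean below 50 but one replicate at or above 50; inactive = mean and every replicate below 50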;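 also: strain carries kanamycin resistance gene driven by streptokinase promoter and grows in 40 µg/ml kanamycin; loss of luminescence reflects streptokinase promoter inhibition or plain growth inhibition; 0% = median of DMSO wells and 100% = positive control at its reference dose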
IEC-6 cytotox: IEC-6 cytotoxicity, counter-screen for KLF5 inhibitors; luminescence viability; inhibition, % at 5 µM; 290,000 compounds, 0.78% hits; in the data active = inhibition above about 22%;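 also: 0% = plate median of test compound wells and 100% = cytotoxic reference compound wells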
* marks the source's active call; other numbers are inactive results; ? = inconclusive; / = no result given. Hits are enriched below; roughly 3% of the tested compounds scored in any of these assays.

SMILES	CSC inhib	aSyn UTR inh	KLF5 inh	SKKanGAS inh	IEC-6 cytotox
CC1Oc2cc3oc4c(O)c(O)ccc4c(=O)c3c(O)c2C1(C)C (stereo not given)	0	-150	/	53*	/
O=C(COC(=O)c1nc(Cl)ccc1Cl)NCc1ccc(Cl)cc1	-11	/	/	/	/
Cc1ccc(NC(=O)CCC(=O)N/N=C/C=C/c2ccccc2)cc1	15	-18	-23	-3	-2
CCS(=O)(=O)c1ccc(O)c(NC(=O)c2cc(OC)c(OC)c(OC)c2)c1	-1	7	-20	-11	-5
Cc1c(Cl)cnc(NC(=O)COC(=O)c2ccc3ncsc3c2)c1Cl	-8	67*	13	5	-5
COC(=O)CSc1nnc(NC(=O)C2CC(=O)N(c3ccc(F)cc3)C2)s1 (stereo not given)	-7	-4	-31	50*	0
Cn1c(-c2c(N)n(CCc3ccccc3)c3nc4ccccc4nc23)nc2ccccc21	40	-38	-14	104*	6
COc1c(OC(C)=O)ccc(/C=C/c2ccc3cccc(OCc4ccccc4)c3n2)c1[N+](=O)[O-]	87*	-129	-24	24	-1
COc1ccc(NCc2nn(CC(=O)c3ccc(Br)cc3)c3[n+]2CCCCC3)cc1	0	5	-3	-3	-1
O=C(COC(=O)c1cc(Cl)ccc1O)NNC(=O)c1ccccc1F	-4	/	/	/	/
CCOC(=O)N1CCN(S(=O)(=O)c2ccc(C(=O)Nc3sc4c(c3C(N)=O)CCN(CC)C4)cc2)CC1	-12	-5	-7	-3	-4
CCc1cc(CNC(=O)c2ccc(OC3CCN(C(C)=O)CC3)c(OC)c2)on1	-3	-4	-24	-3	-1
Cc1cc(-c2n[nH]c(=S)n2/N=C/C(Cl)=C/c2ccccc2)n[nH]1	0	-164	-31	22	-1
CN(C)C(=O)COc1ncnc2scc(-c3ccc(F)cc3)c12	0	-9	-26	-1	-5
COc1ccc(-n2ncc3c(N4CCC(C)CC4)ncnc32)cc1	45	18	-43	-3	-6
O=C1CC(c2ccccc2)CC(=O)N1c1ccc(C(F)(F)F)cc1	-3	/	/	/	/
CCN(CC)c1ccc(CN(C(=O)c2cccs2)C2CCS(=O)(=O)C2)cc1 (stereo not given)	-3	-6	-14	-3	-1
COc1ccc(CN(C(=O)c2snc(C(N)=O)c2N)C(CC(C)C)C(=O)NC2CCCCC2)cc1 (stereo not given)	17	-3	-19	2	-1
Nc1c(C(=O)c2ccccc2)sc2nsc(SCCN3CCCC3)c12	89*	-87	-52	25	0
O=C(CN(C1CCCCC1)C1CCCCC1)N1CCc2ccccc2C1	9	22	-5	30	0
NC(=O)c1cc(S(=O)(=O)N2CCc3ccccc3C2)cs1	-23	-15	-40	-4	2
CCOC(=O)C(C(=O)OCC)C(Nc1ccc(Br)cc1)c1ccccc1 (stereo not given)	75*	-41	3	-3	2
Cc1ccc(C)c(Cn2nnc3c(=O)[nH]c(C4CCN(C(=O)c5ccco5)CC4)nc32)c1	-6	13	-26	-19	-3
O=C(OCc1cccc(F)c1)c1cc2ccccc2cc1O	1	2	-20	13	6
CCN(CC)CCNCc1ccc(-c2ccc(Cl)cc2)o1	79*	9	-32	0	-3
SMILES	CSC inhib	aSyn UTR inh	KLF5 inh	SKKanGAS inh	IEC-6 cytotox
CN1CCN(C(c2cccnc2)c2ccc3cccnc3c2O)CC1 (stereo not given)	25	-11	41	-8	3
O=C1NCCN1c1ncc([N+](=O)[O-])s1	-5	/	/	/	/
O=P(O)(O)c1cc(-c2ccccc2)oc1-c1ccccc1	-4	-10	13	0	-5
COc1ccc(Nc2nc(-c3ccccc3O)nc3ccccc23)cc1	81*	-5	-30	22	-2
CCN(CC)c1ccc(/C=C/c2nc3ccccc3s2)cc1	90*	52	0	?	-3
CCn1c(=O)c2cc(C(=O)NCCC(C)C)sc2c2ccccc21	32	-19	-38	11	2
CCN(C(=O)COC(=O)c1cc(-c2ccc3cc(OC)ccc3c2)nc2ccccc12)C1CCS(=O)(=O)C1 (stereo not given)	28	67*	-35	13	15
O=C1/C(=C/Nc2ccc3c(c2)OCO3)CCc2ccccc21	57	96*	-90	17	0
O=c1cc(CNc2cc(C(F)(F)F)cc(C(F)(F)F)c2)nc2sccn12	81*	65*	8	-2	17
CCC(C)Sc1cc(-c2nc3ccc(C)cn3c2NCc2ccccc2)ccc1OC (stereo not given)	-29	-14	/	74*	/
O=[N+]([O-])c1ccc(N/N=C/c2sc(N3CCOCC3)nc2-c2ccccc2)c(S(=O)(=O)Nc2ccc(Cl)cc2)c1	/	76*	-26	19	7
O=C(CN1CCC(NC(=O)c2ccccc2Cl)CC1)NCc1ccco1	12	18	-20	4	0
Cc1cc(SCC(=O)c2cccs2)nc2ccccc12	2	-81	-10	-3	9
Cc1cccc(OCCCOc2cccc3cccnc23)c1C	-7	-39	-5	58*	4
CCC(=O)Nc1cc2nn(-c3ccc(C)cc3)nc2cc1C	-3	80*	-34	-32	-8
CN(C)c1ccc(-c2nc3cc(N)ccc3o2)cc1	15	93*	8	-3	2
CCOc1ccc(C(=O)NCC(=O)NC(C)CCc2ccccc2)cc1OCC (stereo not given)	/	36	-12	3	3
C=C1[C@@H](C)C2[C@H](Cc3ccccc3)NC(=O)[C@]23OC(=O)CC[C@H](O)CCC[C@H](C)C/C=C/[C@H]3[C@@H]1O (stereo not given in full)	/	80*	/	0	/
Cc1ccc(NC(=S)N/N=C/c2c(Cl)cccc2Cl)c(C)c1	101*	46	18	20	13
O=C(O)CCCN1C(=O)/C(=C\C(Cl)=C\c2ccccc2)SC1=S	79*	-225	-10	65*	1
CN=C(Nc1ccc(C(=O)OC)s1)c1ccc(Cl)cc1	16	9	-5	/	-2
Cc1ccccc1C(=O)Nc1ccccc1N1CCN(C(=O)c2ccccc2)CC1	-9	13	-8	55*	-9
C/C(=N\NC(=O)c1nn(C)c(C)c1Br)c1ccc(NC(=O)c2ccccc2F)cc1	7	-69	-187	-4	0
COc1cccc(/C=N/Nc2nc(Nc3ccccc3)nc(-n3nc(C)cc3C)n2)c1O	46	57	12	98*	12
Cc1ccc2nc(N(CCCN(C)C)C(=O)c3ccc(S(=O)(=O)N4CCc5ccccc5C4)cc3)sc2c1	6	88*	-16	14	-6
SMILES	CSC inhib	aSyn UTR inh	KLF5 inh	SKKanGAS inh	IEC-6 cytotox
Cc1nnc(Sc2cc(NCCCO)c([N+](=O)[O-])c3nonc23)s1	/	17	-30	?	11
COc1ccc(C(=O)COc2ccc3c(C)cc(=O)oc3c2)cc1	-3	-38	-31	-8	-3
O=C(CCl)N=c1sccn1Cc1ccc(Cl)cc1Cl	0	-6	-23	-8	99*
OCCC1CN(CC2CC2)CCN1Cc1ccc(F)c(F)c1 (stereo not given)	5	3	-43	10	-3
COc1ccc(/C=C/C(=O)NC(=S)Nc2ccc(C(=O)O)cc2)cc1	-12	-49	5	2	3
COc1ccc2oc(C(=O)OCC(=O)Nc3ccc(C(=O)N(C)C)cc3)c(C)c2c1	-4	-15	-23	-6	-4
COc1ccc(N2CCN(c3nccs3)CC2)cc1	-4	-154	-90	-2	4

Compound activity from PubChem.
